In test [1] the target is Paired box protein Pax-6 (Homo sapiens) (UniProt P26367). Put plainly: ATG_Pax6_CIS: Attagene CIS-FACTORIAL HepG2 Assay for human Paired Box 6 (PAX6) (AID 2282956). The conditions noted are these: HepG2 CIS-FACTORIAL PAX6 reporter transcription, RNA readout; actives raise or lower the signal. The method in brief: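 Transient MRTU transfection of HepG2 → compound exposure 24 h → TriZol RNA, oligo(dT) RT → PCR, 6-FAM primer extension, HpaI cut → capillary electrophoresis; activity fitted both directions against DMSO.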

Test [2] can be described thus: ATG_PXRE_CIS: Attagene CIS-FACTORIAL HepG2 Assay for human Pregnane X Receptor Element (PXRE) (AID 2282957). The conditions noted are these: HepG2 Attagene CIS-FACTORIAL PXRE reporter, mRNA; actives raise or lower the signal. The method in brief:
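Transiently transfected HepG2 cells were dosed and incubated for 24 h. RNA was then isolated, DNase-treated, reverse-transcribed and reporter sequences amplified. Labeled, HpaI-digested fragments were quantified by capillary electrophoresis against DMSO.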

The nature of test [3]: ATG_PPRE_CIS: Attagene CIS-FACTORIAL HepG2 Assay for human Peroxisome Proliferator-activated Response Element (PPRE) (AID 2282958). The conditions noted are these: HepG2 PPRE cis-element reporter, Attagene transcription factor profiling; actives raise or lower the signal. The method in brief: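 HepG2 cells are transiently transfected with multiplexed cis-promoter reporter units to report endogenous PPAR activity. After 24 h dosing, reporter mRNA is read by RT-PCR and capillary electrophoresis. Fitting is bidirectional against DMSO.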

The nature of test [4]: ATG_RORE_CIS: Attagene CIS-FACTORIAL HepG2 Assay for human RAR-related Orphan Receptor Element (RORE) (AID 2282959). The conditions noted are these: HepG2 Attagene cis-factorial RORE reporter, mRNA; actives raise or lower the signal. The method in brief:
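HepG2 cells carrying transiently transfected cis-regulated reporter units; RORE-driven reporter mRNA quantified 24 h post-dosing by RT-PCR, 6-FAM primer extension, HpaI digestion and capillary electrophoresis. Bidirectional fit versus DMSO.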

Test [5] in a line: ATG_Sox_CIS: Attagene CIS-FACTORIAL HepG2 Assay for human SRY-box transcription factor (SOX) (AID 2282960). The conditions noted are these: HepG2 Attagene cis-factorial SOX reporter, mRNA; actives raise or lower the signal. The method in brief: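 HepG2 cells transiently transfected with multiple cis-regulated reporter units, then dosed for 24 h. Reporter mRNA quantified by RT-PCR, fluorescent labelling, HpaI digestion and capillary electrophoresis; bidirectional fit versus DMSO.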

For test [6], the target named is Transcription factor Sp1 (Homo sapiens) (UniProt P08047). Put plainly: ATG_Sp1_CIS: Attagene CIS-FACTORIAL HepG2 Assay for human Specificity Protein 1 (Sp1) (AID 2282961). The conditions noted are these: HepG2 Sp1 cis-reporter transcription, actives raise or lower the signal. A digest of the protocol:
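HepG2 cells transiently transfected with multiplexed cis-regulated reporter constructs, chemical exposure 24 h. Reporter mRNA quantified by RT-PCR with capillary electrophoresis; bidirectional fit relative to DMSO.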

A short description of test [7]: ATG_SREBP_CIS: Attagene CIS-FACTORIAL HepG2 Assay for human Sterol Regulatory Element Binding (SREBP) (AID 2282962). The conditions noted are these: HepG2 Attagene cis-factorial SREBP reporter, mRNA; actives raise or lower the signal. The method in brief: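 Transfected HepG2 (cis-regulated reporter library, endogenous TFs) → compound 24 h → total RNA → oligo(dT) RT → reporter-specific PCR → FAM primer extension, HpaI cut → CE fluorescence. Fit bidirectional vs DMSO.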

The target in test [8] is Signal transducer and activator of transcription 3 (Homo sapiens) (UniProt P40763). Put plainly: ATG_STAT3_CIS: Attagene CIS-FACTORIAL HepG2 Assay for human Signal Transducer and Activator of Transcription 3 (STAT3) (AID 2282963). The conditions noted are these: HepG2, Attagene cis-factorial STAT3 reporter transcription; actives raise or lower the signal. The method in brief: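 Transcript-level reporter assay. HepG2 transient MRTU transfection, 24 h exposure, fluorescence detection after RT-PCR and CE; DMSO baseline.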

A short description of test [9]: ATG_TA_CIS: Attagene CIS-FACTORIAL HepG2 Assay for human TA Basal Promoter (AID 2282964). The conditions noted are these: HepG2 Attagene CIS-factorial TA basal promoter reporter; actives raise or lower the signal. A digest of the protocol:
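Transient MRTU transfection of HepG2 preceded 24 h compound exposure. Reporter mRNA levels were then read by RT-PCR with capillary electrophoresis, and this background-control endpoint was fitted bidirectionally to DMSO.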

Test [10] can be described thus: ATG_TCF_b_cat_CIS: Attagene CIS-FACTORIAL HepG2 Assay for human T-Cell-Factor with beta-catenin (TCF/b-cat) (AID 2282965). The conditions noted are these: HepG2 TCF/beta-catenin cis-reporter transcription, actives raise or lower the signal. The method in brief:
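Using capillary electrophoresis as the read-out, labelled reporter cDNA fragments from transiently transfected HepG2 were sized and quantified. Exposure lasted 24 hours; activity in either direction was referenced to DMSO.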

Test [11] can be described thus: ATG_TAL_CIS: Attagene CIS-FACTORIAL HepG2 Assay for human TAL Basal Promoter (AID 2282966).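 Also: background control endpoint measuring basal TAL promoter reporter mRNA not a specific factor.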 The conditions noted are these: HepG2 Attagene cis-factorial TAL promoter reporter; actives raise or lower the signal. The method in brief:
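Readout: reporter mRNA, fluorescence by CE. System: HepG2, transient multi-reporter transfection, endogenous TF activity. Exposure: 24 h. Analysis: bidirectional, DMSO-normalized; background control.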

Test [12] in a line: ATG_TGFb_CIS: Attagene CIS-FACTORIAL HepG2 Assay for human Transforming Growth Factor (TGF) (AID 2282967). The conditions noted are these: HepG2 Attagene CIS TGFb reporter, mRNA transcription; actives raise or lower the signal. A digest of the protocol: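 After a 24-hour incubation with compound, transfected HepG2 cells were lysed for RNA; reporter cDNA was amplified, fluorescently end-labeled and separated by CE. DMSO served as baseline for bidirectional fits.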

Test [13] is described as follows: ATG_VDRE_CIS: Attagene CIS-FACTORIAL HepG2 Assay for human Vitamin D Receptor Element (VDRE) (AID 2282968). The conditions noted are these: HepG2 VDRE cis-reporter transcription, actives raise or lower the signal. A digest of the protocol:
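RT-PCR/CE readout of reporter mRNA; HepG2, transient transfection, 24 h dosing; DMSO baseline; bidirectional analysis.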

In test [14] the target is Estrogen receptor (Homo sapiens) (UniProt P03372). Put plainly: ATG_ERa_TRANS: Attagene TRANS-FACTORIAL HepG2 Assay for human Estrogen Receptor alpha (ERa) (AID 2282970; active = hit-call score of the fitted dose curve at least 0.9, where 1 is the maximum). The conditions noted are these: HepG2 Attagene TRANS ERa GAL4 reporter, mRNA. A digest of the protocol: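 Transactivation via ERa-Gal4 chimera in HepG2; 24 hour incubation; reporter mRNA detected by fluorescence RT-PCR and capillary electrophoresis.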

The target of test [15] is X-box-binding protein 1 (Homo sapiens) (UniProt P17861). Put plainly: ATG_Xbp1_CIS: Attagene CIS-FACTORIAL HepG2 Assay for human X-box Binding Protein 1 (XBP1) (AID 2282972). The conditions noted are these: HepG2 XBP1 cis-element reporter, Attagene multiplex; actives raise or lower the signal. A digest of the protocol:
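HepG2, transient MRTU transfection (cis-promoter driven), 24 h compound exposure. Total RNA → oligo(dT) RT → PCR → 6-FAM labeling → HpaI cut → CE. Bidirectional fit vs DMSO.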

The nature of test [16]: ATG_M_19_TRANS: Attagene TRANS-FACTORIAL HepG2 Assay for M19 Transcription Factor (Internal Marker) (AID 2282974; active = hit-call score of the fitted dose curve at least 0.9, where 1 is the maximum). The conditions noted are these: HepG2 Attagene TRANS-FACTORIAL M19 internal marker reporter. A digest of the protocol: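 HepG2 transiently transfected with GAL4-UAS multiplex reporter constructs, exposed 24 h; reporter RNA quantified by RT-PCR, 6-FAM labeling, HpaI digestion and capillary electrophoresis; internal background marker fitted upward versus DMSO.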

The target in test [17] is Nuclear receptor subfamily 1 group I member 3 (Homo sapiens) (UniProt Q14994). The experiment in a line: ATG_CAR_TRANS: Attagene TRANS-FACTORIAL HepG2 Assay for human Constitutive Androstane Receptor (CAR) (AID 2282969; active = hit-call score of the fitted dose curve at least 0.9, where 1 is the maximum;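 also: activators raise reporter mRNA above DMSO so AC50 marks induction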). The conditions noted are these: HepG2 Attagene TRANS-FACTORIAL CAR reporter. A digest of the protocol:
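HepG2 cells transiently transfected with multiplexed GAL4-UAS reporter units expressing chimeric NR-Gal4 proteins; compound exposure 24 h. Reporter mRNA measured by RT-PCR, 6-FAM labelling, HpaI digestion and capillary electrophoresis; gain-of-signal fitted against DMSO baseline.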

Test [18] has as its target Steroid hormone receptor ERR1 (Homo sapiens) (UniProt P11474). The experiment in a line: ATG_ERRa_TRANS: Attagene TRANS-FACTORIAL HepG2 Assay for human Estrogen-Related Receptor alpha (ERRa) (AID 2282971; active = hit-call score of the fitted dose curve at least 0.9, where 1 is the maximum). The conditions noted are these: HepG2 Attagene TRANS reporter, ERRa transactivation. A digest of the protocol: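 HepG2 cells were transiently transfected with multiple GAL4-UAS reporter units, then dosed with compound for 24 h. Total RNA was reverse-transcribed, reporter cDNA PCR-amplified and fluorescently labelled, and fragments resolved by capillary electrophoresis; induction was compared with DMSO.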

Structures are written as SMILES. Values joined by “and” are separate entries in the source; they are usually repeats but may differ in a detail not shown here. Equal entries are not always repeated. Inconclusive results are not listed. More than one record can exist for a structure, and the calls need not agree. Active and inactive are the calls of the source. The calls were made as follows, unless noted: active = hit-call score of the fitted dose curve at least 0.9, where 1 is the maximum; inactive = score below 0.9.

Paired box protein Pax-6 (Homo sapiens), sequence (P26367 whole entry, looked up): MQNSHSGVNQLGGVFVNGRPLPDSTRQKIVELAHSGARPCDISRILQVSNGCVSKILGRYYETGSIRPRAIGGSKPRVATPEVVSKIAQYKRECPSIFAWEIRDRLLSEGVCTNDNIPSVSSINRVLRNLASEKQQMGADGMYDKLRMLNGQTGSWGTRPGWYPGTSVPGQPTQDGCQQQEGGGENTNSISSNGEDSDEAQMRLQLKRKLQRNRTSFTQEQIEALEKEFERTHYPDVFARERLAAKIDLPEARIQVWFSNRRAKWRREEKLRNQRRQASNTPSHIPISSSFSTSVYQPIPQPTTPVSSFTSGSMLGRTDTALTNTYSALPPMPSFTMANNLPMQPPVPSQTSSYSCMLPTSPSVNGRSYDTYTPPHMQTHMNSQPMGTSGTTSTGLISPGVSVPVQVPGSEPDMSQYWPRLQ
Signal transducer and activator of transcription 3 (Homo sapiens), sequence (P40763 whole entry, looked up): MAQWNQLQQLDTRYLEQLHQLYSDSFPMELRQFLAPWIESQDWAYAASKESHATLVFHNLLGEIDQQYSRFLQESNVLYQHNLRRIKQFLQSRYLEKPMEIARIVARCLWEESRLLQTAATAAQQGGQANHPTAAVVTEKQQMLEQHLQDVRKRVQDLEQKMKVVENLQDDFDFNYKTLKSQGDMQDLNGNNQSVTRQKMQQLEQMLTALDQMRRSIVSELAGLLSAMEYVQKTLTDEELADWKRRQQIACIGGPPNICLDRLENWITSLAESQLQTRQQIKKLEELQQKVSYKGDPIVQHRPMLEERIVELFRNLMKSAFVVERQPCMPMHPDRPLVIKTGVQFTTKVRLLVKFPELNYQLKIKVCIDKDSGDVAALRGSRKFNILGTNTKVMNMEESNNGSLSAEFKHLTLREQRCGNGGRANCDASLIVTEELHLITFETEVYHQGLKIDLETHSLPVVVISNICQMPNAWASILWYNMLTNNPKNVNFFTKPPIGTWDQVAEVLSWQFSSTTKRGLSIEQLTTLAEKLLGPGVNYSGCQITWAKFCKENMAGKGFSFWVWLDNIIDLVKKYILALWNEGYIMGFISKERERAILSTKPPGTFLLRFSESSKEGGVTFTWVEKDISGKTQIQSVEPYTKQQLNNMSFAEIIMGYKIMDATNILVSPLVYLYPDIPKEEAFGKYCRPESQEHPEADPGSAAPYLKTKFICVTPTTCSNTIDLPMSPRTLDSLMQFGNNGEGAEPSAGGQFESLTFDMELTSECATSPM
X-box-binding protein 1 (Homo sapiens), sequence (P17861 whole entry, looked up): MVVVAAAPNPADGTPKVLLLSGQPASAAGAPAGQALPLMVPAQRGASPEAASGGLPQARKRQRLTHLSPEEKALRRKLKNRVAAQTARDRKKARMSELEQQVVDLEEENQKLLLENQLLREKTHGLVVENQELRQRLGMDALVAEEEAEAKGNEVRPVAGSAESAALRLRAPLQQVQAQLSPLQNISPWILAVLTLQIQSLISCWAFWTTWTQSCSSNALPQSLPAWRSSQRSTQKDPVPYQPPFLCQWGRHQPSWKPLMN
Transcription factor Sp1 (Homo sapiens), sequence (P08047 whole entry, looked up): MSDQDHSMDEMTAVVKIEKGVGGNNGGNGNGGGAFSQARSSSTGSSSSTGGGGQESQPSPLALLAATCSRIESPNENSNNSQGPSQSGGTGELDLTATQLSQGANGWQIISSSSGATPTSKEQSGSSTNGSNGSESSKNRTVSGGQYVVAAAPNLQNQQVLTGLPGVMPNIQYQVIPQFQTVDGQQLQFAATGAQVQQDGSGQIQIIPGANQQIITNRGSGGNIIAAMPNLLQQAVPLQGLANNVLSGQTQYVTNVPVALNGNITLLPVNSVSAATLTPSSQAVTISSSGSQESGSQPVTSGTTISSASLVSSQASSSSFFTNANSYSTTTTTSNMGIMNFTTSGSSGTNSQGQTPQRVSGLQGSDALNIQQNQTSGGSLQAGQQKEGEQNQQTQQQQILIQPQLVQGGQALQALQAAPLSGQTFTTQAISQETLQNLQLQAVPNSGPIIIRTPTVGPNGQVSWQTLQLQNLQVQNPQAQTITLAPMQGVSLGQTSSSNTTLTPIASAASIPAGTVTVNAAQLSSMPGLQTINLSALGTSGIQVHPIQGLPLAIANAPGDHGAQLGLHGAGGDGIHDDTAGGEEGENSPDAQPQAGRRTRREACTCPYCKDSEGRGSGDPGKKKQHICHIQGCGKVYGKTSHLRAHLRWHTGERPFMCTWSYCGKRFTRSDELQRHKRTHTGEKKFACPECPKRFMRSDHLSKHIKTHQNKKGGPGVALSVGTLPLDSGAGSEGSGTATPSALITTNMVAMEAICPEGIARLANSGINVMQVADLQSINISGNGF
Nuclear receptor subfamily 1 group I member 3 (Homo sapiens), sequence (Q14994 whole entry, looked up, the tested form may be a part): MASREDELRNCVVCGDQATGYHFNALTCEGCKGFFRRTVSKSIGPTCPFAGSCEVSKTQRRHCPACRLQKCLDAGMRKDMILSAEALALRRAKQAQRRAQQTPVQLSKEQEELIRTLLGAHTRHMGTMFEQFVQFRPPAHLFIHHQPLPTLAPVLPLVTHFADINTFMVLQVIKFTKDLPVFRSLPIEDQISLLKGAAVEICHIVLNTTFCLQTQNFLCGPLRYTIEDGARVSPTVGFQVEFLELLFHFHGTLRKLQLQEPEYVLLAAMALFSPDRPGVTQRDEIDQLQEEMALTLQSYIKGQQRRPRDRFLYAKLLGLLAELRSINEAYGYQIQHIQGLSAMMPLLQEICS
Estrogen receptor (Homo sapiens), sequence (P03372 whole entry, looked up, the tested form may be a part): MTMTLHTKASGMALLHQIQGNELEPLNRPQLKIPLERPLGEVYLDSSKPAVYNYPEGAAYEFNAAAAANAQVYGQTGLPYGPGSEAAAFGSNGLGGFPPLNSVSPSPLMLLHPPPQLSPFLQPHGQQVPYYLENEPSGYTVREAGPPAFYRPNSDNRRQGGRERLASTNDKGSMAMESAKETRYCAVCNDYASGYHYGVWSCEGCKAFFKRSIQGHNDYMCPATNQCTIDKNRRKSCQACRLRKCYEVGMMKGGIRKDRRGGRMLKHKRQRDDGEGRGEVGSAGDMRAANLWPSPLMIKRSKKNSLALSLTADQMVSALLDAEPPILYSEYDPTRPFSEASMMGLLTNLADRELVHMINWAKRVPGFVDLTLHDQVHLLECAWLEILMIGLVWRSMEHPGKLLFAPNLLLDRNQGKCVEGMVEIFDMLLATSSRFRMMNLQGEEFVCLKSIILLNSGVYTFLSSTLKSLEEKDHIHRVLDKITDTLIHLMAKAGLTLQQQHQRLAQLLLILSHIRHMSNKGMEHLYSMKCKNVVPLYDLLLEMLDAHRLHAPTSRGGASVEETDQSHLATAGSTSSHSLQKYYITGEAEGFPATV
Steroid hormone receptor ERR1 (Homo sapiens), sequence (P11474 whole entry, looked up, the tested form may be a part): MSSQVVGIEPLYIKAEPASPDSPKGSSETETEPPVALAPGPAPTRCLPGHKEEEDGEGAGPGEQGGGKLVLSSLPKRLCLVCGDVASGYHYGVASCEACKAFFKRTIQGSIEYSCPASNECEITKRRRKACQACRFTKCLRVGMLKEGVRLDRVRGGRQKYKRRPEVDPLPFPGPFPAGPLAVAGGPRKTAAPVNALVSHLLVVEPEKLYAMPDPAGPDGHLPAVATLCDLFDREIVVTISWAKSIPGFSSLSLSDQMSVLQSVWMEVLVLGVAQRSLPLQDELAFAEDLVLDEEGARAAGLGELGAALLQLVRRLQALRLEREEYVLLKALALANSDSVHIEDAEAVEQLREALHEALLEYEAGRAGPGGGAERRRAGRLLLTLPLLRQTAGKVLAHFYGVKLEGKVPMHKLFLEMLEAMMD

Take `O=C(O)C(F)(F)C(F)(F)C(F)(F)C(F)(F)C(F)(F)C(F)(F)C(F)(F)C(F)(F)F`: the AC50 was 224 µM (active) and 50 µM (active) in [1]; 22.7 µM (active) and 38.2 µM (active) and 13.6 µM (active) in [2]; 33.4 µM (active) and 89.8 µM (active) and 34 µM (active) in test [3]; 214 µM (active) and 34.7 µM (active) in [4]; 50 µM (active) in test [9]; 33.4 µM (active) and 150 µM (active) and 50 µM (active) in test [10]. The AC50 is 48.2 µM (active) and 72.7 µM (active) in [12]; 205 µM (active) and 40 µM (active) in [13]; 27.8 µM (active) and 71.8 µM (active) and 36.7 µM (active) in test [14]; 150 µM (active) and 39.2 µM (active) in test [15]. Further, the call in test [1], in [4], in [5], in test [6], in [7] and in test [8] was inactive. In addition, the outcome in [9], in test [11], in test [12], in [13], in test [15] and in test [16] was inactive.
As to `O=S(=O)(O)C(F)(F)C(F)(F)C(F)(F)C(F)(F)C(F)(F)C(F)(F)F`, the result in test [1], in test [4], in [5], in test [6], in test [7] and in [8] was inactive. Also, the compound was classed as inactive in test [9], in test [10], in test [11], in test [12], in [13] and in test [17]. Besides, the outcome in [14], in test [15] and in test [16] was inactive. Further, the AC50 in test [2] is 51.4 µM (active) [middle of 4 runs]; in test [3], 97.7 µM (active) [middle of 4 runs]; in test [14], 105 µM (active).
Turning to `NS(=O)(=O)C(F)(F)C(F)(F)C(F)(F)C(F)(F)C(F)(F)C(F)(F)C(F)(F)C(F)(F)F`, the AC50 is 54.8 µM (active) and 92.1 µM (active) in [1]; 246 µM (active) in [2]; 38.7 µM (active) and 25.8 µM (active) in test [3]; 78 µM (active) in test [4]; 83.8 µM (active) in [5]; 24.4 µM (active) and 38.7 µM (active) and 27.6 µM (active) in test [6]. Further, the AC50 in [7] was 38.9 µM (active) and 50 µM (active); in [10], 150 µM (active); in [14], 25.8 µM (active) and 7.34 µM (active) and 5.15 µM (active); in test [15] it was 41.7 µM (active) and 39.9 µM (active) and 50 µM (active). Moreover, the outcome in test [1], in test [2], in [3], in [4], in test [5] and in test [7] was inactive. The call in [8], in [9], in test [10], in [11], in test [12] and in [17] was inactive. Further, the compound was classed as inactive in test [16].
For `O=C(O)C(F)(F)C(F)(F)C(F)(F)C(F)(F)C(F)(F)C(F)(F)C(F)(F)C(F)(F)C(F)(F)F`, the AC50 in test [1] was 49 µM (active) and 33 µM (active) and 54.8 µM (active); in test [2], 57.5 µM (active); in test [3] it was 47.5 µM (active) and 14.8 µM (active); in test [4] it was 50.5 µM (active) and 32.8 µM (active); in test [5], 33.4 µM (active); in test [10], 45 µM (active) and 35.7 µM (active) and 14.7 µM (active). Also, the AC50 in test [11] is 61.9 µM (active); in test [12], 48.9 µM (active) and 14.6 µM (active); in [14], 25.4 µM (active) and 22.6 µM (active) and 17.2 µM (active); in [15] it was 50.8 µM (active) and 50 µM (active). The outcome in [2], in test [3], in [4], in test [5], in [6] and in test [7] was inactive. Besides, the compound was classed as inactive in test [8], in [9], in [11], in test [12], in [17] and in [18]. Moreover, the compound was called inactive in test [15] and in test [16].

(Values after PubChem BioAssay (EPA / NIEHS).)
